# HTR5A inv ctr: counter-screen for OPRM1-OPRD1 inverse agonists: human HTR5A inverse agonism | HTR5A cell line, luminescence | hit rate 0.083% among 340,000 | P47898 | inhibition, % at 9.3 µM | AID 504634; in the data active means inhibition mostly above about 23%, no sharp cut-off; inactive means mostly below about 18%;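 further: 0% = cells with DMSO and 100% = no-cell wells with DMSO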
# HTR5A ag ctr: HTR5A agonism, opioid heterodimer counter-screen; P47898; HTR5A agonist assay, luminescence, cell-based; activation, % at 9.3 µM; hit rate 0.61% among 340,000; in the data active means activation mostly above about 9.5%, no sharp cut-off; inactive means mostly below about 7.6%;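 further: 0% = cells with vehicle only and 100% = reference agonist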
# MOR-DOR ag: OPRM1-OPRD1 heterodimerization agonism. activation, % at 9.3 µM. hit rate 0.3% among 340,000. P35372+P41143. cells, luminescence; in the data active means activation above about 18%;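 further: 0% = vehicle-treated cells and 100% = reference agonist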
# MOR-DOR inv ag: inverse agonist of human OPRM1-OPRD1 heterodimerization | P35372+P41143 | cell-based MOR-DOR heterodimer luminescence, inverse agonism | inhibition, % at 9.3 µM | hit rate 0.21% among 340,000 | AID 504357; in the data active means inhibition above about 22%, passing the limit was not always enough;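 further: 0% = cells with DMSO and 100% = wells without cells with DMSO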
# Active calls of the source: *. An excerpt weighted towards active compounds, which were near 1.1% of everything screened.
SMILES,HTR5A inv ctr,HTR5A ag ctr,MOR-DOR ag,MOR-DOR inv ag
O=C(Nc1cccc(C(F)(F)F)c1)c1sc(Cl)nc1C(F)(F)F,-35,9.4*,4,-18
Cc1cccc(C(=O)OCN2C(=O)c3ccccc3C2=O)c1[N+](=O)[O-],-4,-4,-3,19
C/C=C/COC(=O)C1=C(C)NC(=O)NC1c1ccc2c(c1)OCO2 (stereo not given),-9,3,-2,9
CCOC(=O)C1=C(O)/C(=C/c2ccc(CNC(=O)C(=O)Nc3ccc(C)cc3)o2)N=C1C,-6,14*,0,-2
COc1cccc(/C(O)=C2/C(=O)C(=O)N(CCN(C)C)C2c2ccc(Br)cc2)c1 (stereo not given),-28,10*,-3,16
N/C(=N\OC(=O)c1ccc(Cl)cc1Cl)c1cccnc1,2,-1,9,-63
CS(=O)(=O)N(CC(=O)NCCSCc1ccccc1)c1ccccc1F,3,-1,-1,6
COc1ccc(Cl)cc1C(=O)NNC(=O)c1nn(C)c(=O)c2ccccc12,10,2,-4,14
COC(=O)C1=C(C)NC(=O)/C1=C\c1ccco1,-33,11*,-2,8
CC(Oc1cc2oc(=O)c3c(c2cc1Cl)CCC3)C(=O)NCCN1CCOCC1 (stereo not given),-10,3,-2,8
Clc1ccc(OCCCNCc2ccccc2)c2ccccc12,-39,10*,7,-30
O=C(/C=C/c1ccc(Cl)cc1)NCc1cccs1,-49,13*,1,-6
COc1ccc(OCc2cc(C(=O)N(Cc3nccn3C)C(C)C)no2)c2ccccc12,-13,3,0,-2
CCOc1ccc(Cn2nnc(C(=O)Nc3cc(C)cc(C)c3)c2N)cc1,-31,12*,6,-30
COc1cc(N=Nc2ccc(C)cc2S(N)(=O)=O)c(C)cc1N,-35,9.8*,-2,12
Cn1c2ccccc2c2nnc(NN)nc21,12,-5,1,-5
COc1ccc(CNS(=O)(=O)c2c(C(=O)N3CCCCCC3)c(C)n(C)c2C)cc1,7,-1,0,0
O=S(=O)(CCN1CCOCC1)c1ccccc1,13,-4,-5,22
O=C1Nc2ccccc2C1(c1ccccc1)c1ccccc1,-64,39*,29*,-170
Cc1cc([N+](=O)[O-])ccc1NC(=O)c1csc(C)c1C,-1,13*,0,1
COc1cccc(C(=O)Nc2ccc3c(cc2=O)[C@@H](NC(C)=O)CCc2cc(OC)c(OC)c(OC)c2-3)c1,-194,52*,1,-6
O=C1C2C3CCC(C3)C2C(=O)N1c1ccc(OS(=O)(=O)c2ccccc2)cc1 (stereo not given),-2,13*,3,-13
COc1cccc(C(=O)COc2ccc3ccc(=O)oc3c2)c1,-33,12*,-1,9
COc1cc2cncc(Cc3ccc(Cl)cc3)c2cc1OC,-1,0,-4,18
C/C(=N/NS(=O)(=O)c1ccc(C)cc1)c1ccc2c(c1)OCO2,8,4,1,-4
SMILES,HTR5A inv ctr,HTR5A ag ctr,MOR-DOR ag,MOR-DOR inv ag
O=C(N/N=C/c1cccc(O)c1)c1csc2ccccc12,13,1,3,-11
CC(=O)C(Cl)C(=O)Nc1ccccc1 (stereo not given),-1,-5,-15,74*
CN(CC(=O)NCc1ccco1)CC(=O)Nc1ccc(F)c(F)c1F,-43,11*,-2,13
Cc1ccc(S(=O)(=O)N/N=C/c2ccccc2F)cc1[N+](=O)[O-],-46,12*,-2,10
Cc1cc(C(=O)CCl)c(C)n1CCc1ccc(Cl)cc1,-6,17*,19*,-94
COc1ccc(C(=O)NC(=S)NCC2CCCO2)cc1 (stereo not given),0,5,-4,22
COc1ccc(/C(N)=N/OC(=O)CN(C)S(=O)(=O)c2ccc(C)cc2)cc1,-18,5,1,-4
Cc1ccc(S(=O)(=O)N(CC(=O)NCCSc2ccccn2)c2ccc(C)c(C)c2)cc1,-2,1,2,-8
Cc1ccc(C)n1-c1sc2c(c1C#N)CCC(C)C2 (stereo not given),1,13*,9,-49
N#C/C(=C(\O)Cc1ccccc1)c1nc2ccccc2[nH]1,-7,0,-2,11
COc1ccc(Cl)cc1S(=O)(=O)n1ccnc1,-34,9.2*,-3,12

# High-throughput results (PubChem)
